Several values for one entry are separate records, joined by “and”; a condition that tells them apart may be missing. Equal entries are not always repeated. Activity calls are given as the source filed them. Rule for the calls: active = hit-call score of the fitted dose curve at least 0.9, where 1 is the maximum; inactive = score below 0.9.
Read-out: Tissue Factor, F3 (gene 2152)
Assay: BSK_LPS_TissueFactor: BioMAP Diversity Plus: LPS Assay for Tissue Factor Biomarker Activity (AID 2283084)
Settings: primary human HUVEC with PBMC; actives raise or lower the signal
Description: BSK_LPS is a cell-based, multiplexed-readout assay that uses umbilical vein endothelium and peripheral blood mononuclear cells, a human vascular primary cell co-culture, with measurements taken at 24 hours after chemical dosing in a 96-well plate.BSK_LPS_TissueFactor is an assay component measured in the BSK_LPS assay. It measures CD142 Tissue Factor antibody related to regulation of gene expression using ELISA technology.Data from the assay component BSK_LPS_TissueFactor was analyzed into 1 assay endpoint. This assay endpoint, BSK_LPS_TissueFactor, was analyzed with bidirectional fitting relative to DMSO as the negative control and baseline of activity. Using a type of binding reporter, gain or loss-of-signal activity can be used to understand changes in the signaling as they relate to the gene F3. Furthermore, this assay endpoint can be referred to as a primary readout, because this assay has produced multiple assay endpoints where this one serves a signaling function. To generalize the intended target to other relatable targets, this assay endpoint is annotated to the cytokine intended target family, where the subfamily is coagulation factor.
The levels of cell surface (or secreted, indicated by the prefix "s") biomarker endpoints were measured by ELISA. Overt cytotoxicity to cells in confluent adherent cultures (all systems other than the BT system) was assessed by measuring total protein levels using sulforhodamine B (SRB) staining in parallel cultures at the time of biomarker measurements, indicated as SRB endpoints. For proliferation assays for adherent cell types, individual cell types are cultured at sub-confluence and relative cell numbers quantified by SRB staining at time points optimized for each system (48 h: 3C and CASM3C systems; 72 h: BT and HDF3CGF systems; 96 h: SAg system). SRB was performed by staining cells with 0.1% SRB after fixation with 10% TCA and reading wells at 560 nm.Viability and proliferation of PBMC (T cells) was quantified by Alamar Blue reduction for the SAg and BT systems. For PBMC viability (referred to as PBMC Cytotoxicity within the assay endpoint names), cells were plated (75,000/well in a 96-well plate) and then chemical samples added for 1 h before addition of activators, SEB and TSST-1 (20 ng/mL final concentration each). Cells were incubated for 90 h. Then, Alamar Blue (20 uL/well) (Invitrogen, Cat DAL1100) was added for 6 h, and the plates were read with a fluorescence microplate reader at 546/580 nm (excitation/emission). For PBMC proliferation, cells were plated and activated as above but incubated for only 16 h prior to addition of Alamar Blue. Plates were read after 6 h.

Compound	AC50	outcome
O=C1C(Cl)=C(Cl)C(=O)C(Cl)=C1Cl	30.1 µM (active)	
CC(C)CCCCCCCOP(=O)(Oc1ccccc1)Oc1ccccc1	31 µM (active)	
Oc1ccc(C2(c3ccc(O)cc3)c3ccccc3-c3ccccc32)cc1	32 µM (active) and 29.5 µM (active)	
O=S(=O)(c1ccccc1)c1ccccc1		inactive
CC(C)(C)C(=O)CCl		inactive
COc1ccc(CO)cc1		inactive
Cc1ccc(OP(=O)(Oc2ccc(C)cc2)Oc2ccc(C)cc2)cc1 (tested in a mixture with another compound)		inactive
O=C(O)CCCc1ccc(N(CCCl)CCCl)cc1	20 µM (active) and 12.5 µM (active)	
O=P1(NCCCl)OCCCN1CCCl (stereo not drawn)		inactive
c1ccc(Nc2ccc3ccccc3c2)cc1		inactive
CC1(C)[C@H](C(=O)O[C@H](C#N)c2cccc(Oc3ccccc3)c2)[C@@H]1C=C(Br)Br		inactive
CC(=O)/C=C/c1ccccc1		inactive
CCCOC(=O)c1ccccc1C(=O)OCCC		inactive
CCc1cc(C)cc(CC)c1-c1c(OC(=O)C(C)(C)C)n2n(c1=O)CCOCC2		inactive
COC(C)(C)CCC[C@H](C)C/C=C/C(C)=C/C(=O)OC(C)C	26.8 µM (active)	
C=CCN(CC=C)C(=O)C(Cl)Cl		inactive
CCCC[N+](CCCC)(CCCC)CCCC		inactive
O=[N+]([O-])c1ccc(Cl)cc1		inactive
C=CC(=O)OCC(CC)CCCC (stereo not drawn)		inactive

Compound	AC50	outcome
O=C(CCl)c1ccccc1	5.81 µM (active)	
CC(C)CCCCCCCOC(=O)c1ccccc1C(=O)OCCCCCCCC(C)C		inactive
COCC(=O)N(c1c(C)cccc1C)N1CCOC1=O		inactive
CC(C)(C)C(O)C(Oc1ccc(-c2ccccc2)cc1)n1cncn1 (stereo not drawn)		inactive
O=c1c2ccccc2c(=O)c2c1cc(Cl)c1[nH]c3c([nH]c12)c(Cl)cc1c(=O)c2ccccc2c(=O)c13		inactive
Oc1cc(Cl)ccc1Cl		inactive
O=[N+]([O-])O		inactive
CNC(=O)Oc1cc(C)c(SC)c(C)c1		inactive
Clc1ccc(-c2ccccc2)cc1		inactive
O=[N+]([O-])C=Cc1ccccc1	10.7 µM (active)	
O=C1C=CC(=O)C=C1		inactive
CCC(C)c1cc([N+](=O)[O-])cc([N+](=O)[O-])c1OC(=O)C=C(C)C (stereo not drawn)	33.5 µM (active)	
[Cd+2].[Cl-].[Cl-]		inactive
CCCCCCCCCCCC#N	24.1 µM (active)	
Nc1ccc(-c2ccc(N)c(N)c2)cc1N		inactive
CC(C)COP(=O)(OCC(C)C)OCC(C)C		inactive
O=c1[nH]c(Cl)c(Cl)cc1Cl		inactive
CC(C)(c1cc(Cl)c(O)c(Cl)c1)c1cc(Cl)c(O)c(Cl)c1	31.3 µM (active)	
N#CCCCCC#N		inactive

Reference: PubChem BioAssay (EPA / NIEHS)
